AmpC inh detg: qHTS Inhibitors of AmpC Beta-Lactamase (assay with detergent); AmpC hydrolysis of nitrocefin, absorbance 480 nm, 0.01% Triton; 0.041% of 370,000 active; Potency, µM (doses to about 114 µM), usual class: inhibitors; note: nearly all actives have a fitted effect of over 25% in size
Target sequence (P00811 whole entry, looked up): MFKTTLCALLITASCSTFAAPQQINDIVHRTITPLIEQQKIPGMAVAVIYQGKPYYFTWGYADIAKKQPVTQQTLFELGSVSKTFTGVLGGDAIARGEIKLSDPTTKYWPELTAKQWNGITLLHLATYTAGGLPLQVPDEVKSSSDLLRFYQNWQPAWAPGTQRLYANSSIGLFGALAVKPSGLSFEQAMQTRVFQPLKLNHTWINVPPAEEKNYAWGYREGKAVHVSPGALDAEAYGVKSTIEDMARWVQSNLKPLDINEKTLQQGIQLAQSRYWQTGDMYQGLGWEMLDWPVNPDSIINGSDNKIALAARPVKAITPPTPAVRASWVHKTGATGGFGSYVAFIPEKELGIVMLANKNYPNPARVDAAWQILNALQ
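20 mM phosphate pH 7.0 + 0.01% (detergent screen) or 0.0001% Triton X-100; 5.3 nM AmpC reagent; cpd preinc 15 min RT; nitrocefin (800 uM stock) to start; A480 q20 s × 4 min; Activity was normalised to no-enzyme and no-compound control wells.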
SARS PLP yeast: qHTS of Yeast-based Assay for SARS-CoV PLP | S. cerevisiae expressing SARS-CoV PLpro, growth rescue | Potency, µM (top dose mostly 32.9 µM), usual class: activators | 0.19% of 330,000 active; calls by dose curve; note: nearly all actives have a fitted effect of over 55% in size
AmpC inh no detg: qHTS Inhibitors of AmpC Beta-Lactamase (assay without detergent). P00811. AmpC nitrocefin hydrolysis, absorbance 480 nm, 0.0001% Triton. Potency, µM (titrated, usually from 57.1 µM), actives largely listed as inhibitors. 0.52% of 330,000 active. AID 485341, 2010; note: nearly all actives have a fitted effect of over 20% in size
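AmpC (5.3 nM in the dispensed reagent) in 20 mM phosphate pH 7.0 with 0.01% (detergent screen) or 0.0001% Triton X-100 was preincubated with compounds for 15 min at room temperature. Nitrocefin was then added from an 800 uM solution, and hydrolysis was followed at 480 nm.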
AMA1 RON2 block: qHTS for Inhibitors of AMA1-RON; Towards Development of Antimalarial Drug Lead: Primary Screen. Plasmodium falciparum AMA1 (3D7) - RON2 peptide interaction. AlphaScreen AMA1-biotinylated RON2 peptide binding. Potency, µM (highest dose often 58.2 µM), most hits filed as inhibitors. 0.2% of 360,000 active; note: nearly all actives have a fitted effect of over 45% in size
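AMA1 (3D7) with his tag at 25 nM final met compounds first, then biotinylated RON2 peptide at 25 nM; detection used donor plus acceptor beads, 10 µg/mL apiece, read by AlphaScreen after 30 min at room temperature.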
Shiga inhibitor: A qHTS for Small Molecule Inhibitors of Shiga Toxin. inhibition, % at 38.7 µM. 9.2% of 290,000 active. Vero cells, Shiga toxin protein synthesis inhibition reporter; in the data active = inhibition mostly above about 28%, no sharp cut-off; inactive = mostly below about 43%
CHX counter: Cycloheximide Counterscreen for Small Molecule Inhibitors of Shiga Toxin. cell reporter, cycloheximide protein synthesis inhibition counterscreen. max response, %. 12% of 300,000 active. AID 2314, 2010; in the data active = max response mostly above about 13%, no sharp cut-off; inactive = mostly below about 14%; note: read at 38.3 µM for the half of the compounds with a filed dose
Large screens that a line does not name were inactive. Shown is part of a subset that was picked to be rich in hits. Unless noted, calls come from the whole dose curve; as a rule, active = well fitted curve in the direction sought with a large enough effect; inconclusive = small, poorly fitted or top-dose-only effect, or another doubt; inactive = no such curve, though single readings can be large; an effect the other way counts as inactive or inconclusive.

Cc1ccc(-c2nnn3c2nc(NC(C)C)c2ccccc23)cc1	CHX counter 14
CCOC(=O)N1CCC(NC(=O)c2ccc3snnc3c2)CC1	AmpC inh detg inconclusive, AmpC inh no detg 45µM
N#Cc1c(-c2cccs2)nc(SCc2ccc(Cl)cc2)[nH]c1=O	none
COc1ccc(-c2nc(N=Nc3ccc(O)cc3)n[nH]2)cc1	CHX counter 34.7
O=C(c1ccc(Br)s1)N1CCCC1	none
COc1ccc(Nc2ncnc3ccccc23)c(OC)c1	none
O=C(CNc1ccc2ccccc2c1)N/N=C/c1ccc([N+](=O)[O-])o1	AmpC inh detg inconclusive, AmpC inh no detg inconclusive
COCCn1c(SCC(=O)NCCCN2CCCC2=O)nc2ccccc2c1=O	none (no result: AmpC inh detg, Shiga inhibitor, CHX counter)
O=C(Cn1nnc(-c2ccccc2)n1)Nc1ccc2c(c1)OCO2	none
COc1cccc(/C=N/Nc2ccnc(=O)[nH]2)c1O	Shiga inhibitor 56, CHX counter 26
C/C(CC(=O)Nc1cccc(F)c1)=N\NC(=O)c1ccncc1	AmpC inh detg inconclusive
O=[N+]([O-])c1ccc(N2CCN(c3ccccc3)CC2)cc1	none
O=C(COc1ccc(S(=O)(=O)N2CCOCC2)cc1)NCCCn1ccnc1	none
Cc1nc2cc(NC(=O)NCc3ccco3)ccc2o1	AmpC inh no detg 0.35µM, Shiga inhibitor 49, CHX counter 17
Cc1cccc(N=C2NC(=O)/C(=C/c3cccn3C)S2)c1	Shiga inhibitor 52, CHX counter 27
COc1cccc(C(=O)Nc2cccc(S(=O)(=O)NC3=NCCC3)c2)c1	none (no result: Shiga inhibitor, CHX counter)
Cc1ccc(-c2ccc(C(=O)Nc3ccccc3)o2)c2ccccc12	AmpC inh detg inconclusive, AMA1 RON2 block inconclusive, Shiga inhibitor 67, CHX counter 36
CC(C)CCNC(=O)c1ccc2nc[nH]c2c1	CHX counter 24
Cc1ccc(C(=O)NC(=S)N2CCN(c3cc(C)ccc3C)CC2)cc1	Shiga inhibitor 49.1, CHX counter 38.2
C/C(CC(=O)Nc1c(Cl)cccc1C(F)(F)F)=N\NC(=O)c1cnccn1	none (no result: AmpC inh detg, SARS PLP yeast, AmpC inh no detg, Shiga inhibitor, CHX counter)
N#Cc1ccc(-c2csc(NC(=O)c3cc(-c4cccs4)nc4ccccc34)n2)cc1	none
CC(=O)Nc1ccc(N=Cc2c(O)c3ccccc3oc2=O)cc1	none
O=c1c2sccc2n(Cc2cc(=O)n3ccccc3n2)c(=O)n1-c1ccccc1	none
CC(=O)NC1=NC(=O)/C(=C/c2cc(C)n(-c3ccc(NC(C)=O)cc3)c2C)S1	CHX counter 33.0
CCOC(=O)c1c(C)oc2cc(Cl)c(O)c(CN(C)C)c12	Shiga inhibitor 69, CHX counter 39
c1ccc(COc2cccc(CNCc3cccnc3)c2)cc1	none
CC1(C)CC(=O)C2=C(C1)Nc1ccccc1N=C2	Shiga inhibitor 85, CHX counter 50 (no result: AMA1 RON2 block)
Clc1ccc2oc(-c3ccccc3)nc2c1	Shiga inhibitor 107, CHX counter 46
Oc1ccc(N2Cc3ccccc3C2)cc1	CHX counter 20
O=C(Nc1nnc(SCc2ccccc2F)s1)c1ccco1	none
COc1ccc(-c2nc(N/N=C(\C)c3ccc(O)cc3)c3ccccc3n2)cc1	Shiga inhibitor 72, CHX counter 29
O=C(O)/C=C/C(=O)Nc1ccc(C2(c3ccc(NC(=O)/C=C/C(=O)O)cc3)c3ccccc3-c3ccccc32)cc1	AmpC inh no detg 13µM
Cn1nc(C(=O)N2CCCc3ccccc32)c2ccccc2c1=O	none
COc1ccc(-c2nc3ccccc3n2OCC(=O)O)cc1	CHX counter 21
O=C(/C=C/c1ccc2c(c1)OCO2)NCCSCc1cccc(Cl)c1	CHX counter 21
CC(=O)NS(=O)(=O)c1ccc(NC(=O)CSc2ccc(Cl)cc2)cc1	none
N/C(=N\OC(=O)CCC1CCCC1)c1cccc([N+](=O)[O-])c1	CHX counter 18
O=C(CN1C(=O)NC2(CCCCCC2)C1=O)c1ccc2c(c1)OCCO2	AmpC inh detg inconclusive, Shiga inhibitor 118, CHX counter 36
CCOc1ccc(OCC(=O)Nc2ccc(OC)cc2[N+](=O)[O-])cc1	none
COc1ccc(Nc2nc(-c3ccc(OC)cc3)cs2)cc1	Shiga inhibitor 70, CHX counter 63
CN(C)c1ccc(/C=N/NC(=O)c2cc(=O)[nH]c3ccccc23)cc1	none
FC(F)(F)c1ccccc1/C=N/N1CCN(Cc2ccccc2)CC1	AMA1 RON2 block inconclusive, Shiga inhibitor 109.0, CHX counter 36.2
Cc1ccc(C(=O)Nc2ncc(Cc3ccccc3)s2)o1	Shiga inhibitor 80, CHX counter 42
CN1CCN(c2ccc(N)cc2)CC1	none
CCCCN(C)C(=O)c1nc2ccccn2c1CNCCCn1ncc2ccccc21	none
c1ccc(-c2noc(-c3cccc4ccccc34)n2)nc1	AmpC inh detg inconclusive, Shiga inhibitor 41, CHX counter 43
O=C(CN(c1ccc(Cl)cc1)S(=O)(=O)c1ccc(Cl)c([N+](=O)[O-])c1)NCCc1ccccc1	none
O=C1C2C3c4ccccc4C(c4ccccc43)C2C(=O)N1Cc1ccco1 (centres undefined)	none
Cc1ccc(C(=O)Nc2cccnc2)cc1S(=O)(=O)N1CCOCC1	none
COC(=O)C1=C(N)Oc2cc(C)n(Cc3cccnc3)c(=O)c2C1c1ccccc1OC (centres undefined)	none
CCOc1ccc2c(c1)c(N=Nc1cccc(C(=O)O)c1)c(O)n2C	Shiga inhibitor 62, CHX counter 58
Cc1cc(/C=C2\SC(=S)N(Cc3ccco3)C2=O)c(C)n1-c1ccccc1	AMA1 RON2 block inconclusive, Shiga inhibitor 80.3, CHX counter 73.2
CC1CCN(CCCn2c(=S)[nH]c3c(sc4ccccc43)c2=O)CC1	AmpC inh detg inconclusive, Shiga inhibitor 105, CHX counter 22
CCCCOc1ccc(NC(=O)C(=O)NCCC2=CCCCC2)cc1	none
CC(=O)Nc1ccc2c(c1)nc(CN1CCCC1)n2C	none
CCCCCCCCNC(=O)c1cnccn1	none
COc1ccnc(NCc2ccc(Cl)cc2)c1C#N	Shiga inhibitor 56.5, CHX counter 27.2
